Consider 17 compounds from the antibiotic and cytotoxicity screens of Wong et al. (2023).

Among all 39,000 compounds or so, about 3,300 (8.5%) were called active. Shown is part of a subset that was picked to be rich in actives.

The assay concerns HepG2. The assay is described as follows: cytotoxicity call (relative viability < 0.9). To be noted: 10 µM.
In the case of `C=C1CCC=C(C)CCC2C1CC2(C)C.O` (single isomer, unassigned; (-)) [(-)E-CARYOPHYLLENE hydrate ], the cytotoxicity call was “inactive”. For `C[C@@H]1CN([C@H](C)CO)C(=O)c2cccc(NC(=O)c3cnccn3)c2O[C@H]1CN(C)S(C)(=O)=O`, the cytotoxicity call is “inactive”. As for `COc1ccc(S(=O)(=O)Nc2ccc3c(c2)C(=O)N([C@H](C)CO)C[C@@H](C)[C@H](CN(C)C(=O)Nc2cccc4ccccc24)O3)cc1`, the cytotoxicity call is “inactive”. As to `CO[C@H]1CN(C)C(=O)c2ccc(NC(=O)Nc3cccc(Cl)c3)cc2OC[C@@H](C)N(C(=O)Nc2c(C)noc2C)C[C@H]1C`, the cytotoxicity call is “inactive”.

For `C[C@H](CO)N1C[C@H](C)[C@H](CN(C)CC2CCCCC2)OCCCC[C@H](C)Oc2ccc(NC(=O)Nc3ccc4c(c3)OCO4)cc2C1=O`, the cytotoxicity call is “active”. Turning to `CCCN(C)C[C@H]1OCCCC[C@@H](C)Oc2ccc(NC(=O)Nc3ccc(C(F)(F)F)cc3)cc2C(=O)N([C@@H](C)CO)C[C@H]1C`, the cytotoxicity call was “active”. As to `C[C@@H]1CN([C@@H](C)CO)C(=O)c2cccc(NS(=O)(=O)c3cn(C)cn3)c2O[C@H]1CN(C)C(=O)NC1CCCCC1`, the cytotoxicity call is “inactive”. For the compound `CCCCC(=O)OC1CCC2C3CCc4cc(O)ccc4C3CCC12C` (configuration not stated), the cytotoxicity call was “inactive”. Then `COc1ccc(C[C@H](N)C(=O)N[C@H]2[C@@H](O)[C@@H](n3cnc4c(N(C)C)ncnc43)O[C@@H]2CO)cc1`, with “active”; and `Cc1ccc(S(=O)(=O)N(C)C[C@H]2Oc3ccc(NC(=O)Nc4ccc(C(F)(F)F)cc4)cc3C(=O)N([C@@H](C)CO)C[C@@H]2C)cc1`, with “inactive”.

In the case of `C[C@H](CO)N1C[C@H](C)[C@H](CN(C)S(=O)(=O)c2ccc(Cl)cc2)OCCCC[C@H](C)Oc2ccc(NC(=O)NC3CCCCC3)cc2C1=O`, the cytotoxicity call is “inactive”. Turning to `C[C@H]1CN([C@@H](C)CO)C(=O)c2cc(NC(=O)Cc3cn(C)c4ccccc34)ccc2O[C@@H]1CN(C)Cc1ccc(Cl)c(Cl)c1`, the cytotoxicity call is “inactive”.

Turning to `COCC#Cc1ccc2c(c1)O[C@@H](CN(C)S(=O)(=O)c1ccc(C)cc1)[C@@H](C)CN([C@@H](C)CO)S2(=O)=O`, the cytotoxicity call is “inactive”. With `Cc1ccc(S(=O)(=O)Nc2ccc3c(c2)C(=O)N([C@H](C)CO)C[C@@H](C)[C@@H](CN(C)Cc2ccc4c(c2)OCO4)OCCCC[C@@H](C)O3)cc1`, the cytotoxicity call was “active”.

For `COc1ccccc1NC(=O)N(C)C[C@@H]1Oc2ncc(C#CC(C)C)cc2C(=O)N([C@H](C)CO)C[C@H]1C`, the cytotoxicity call is “inactive”. For the compound `COCCOC(=O)N1C(=O)[C@@]2(c3cc(C#CC4(O)CCCCCC4)ccc31)[C@H](C(=O)N1CCN(c3ncccn3)CC1)[C@H]1C(=O)O[C@H](c3ccccc3)[C@H](c3ccccc3)N1[C@@H]2c1ccc(OCCO)cc1`, the cytotoxicity call was “inactive”. For `C[C@@H]1CCCCO[C@H](CN(C)C(=O)Nc2ccc3c(c2)OCO3)[C@H](C)CN([C@@H](C)CO)C(=O)c2cc(NC(=O)CCC(F)(F)F)ccc2O1`, the cytotoxicity call is “inactive”.
